Active and inactive are the calls of the source.
System: not listed separately
Test: forskolin-driven CRE-LacZ activity in PC12 – cell-based, CRE-LacZ reporter, forskolin-stimulated, primary screen (AID 1146);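 note: PC12 cells with 6xCRE LacZ reporter stimulated by forskolin 10 µM; beta-galactosidase reporter signal reflecting CREB driven transcription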
Conditions: luminescence, 4.5 h, higher = more signal, called active from +8 up or from −8 down

| Compound | z-score |
| --- | --- |
| CC1(C)C2C=C(C(O)C3C=CC4C(=O)NC(=O)C4N3Nc3ccc(Cl)cc3Cl)C[C@@H]1C2 (stereo partly specified) | -0.0073 (inactive) |
| CO[C@H]1O[C@H](CO)[C@@H](OC(=O)Nc2cccc(F)c2)[C@H](OC(=O)Nc2ccccc2)[C@@H]1OC(=O)Nc1ccccc1 | -0.74 (inactive) |
| COc1ccc(C(O)C2C=CC3C(=O)N(Cc4ccccc4)C(=O)C3N2n2cnnc2)cc1OCc1ccccc1 (stereo unspecified) | -0.0263 (inactive) |
| COC(=O)[C@@]1(Cc2ccc(OC)cc2)[C@H]2c3cc(C(=O)N4CCCC4)n(Cc4ccc(C)c(F)c4F)c3C[C@H]2CN1C(=O)c1ccccc1 | -0.572 (inactive) |
| CC(=O)NCCCC[C@@H]1NC(=O)[C@H]2C[C@@H](C(=O)NCCCCCCNC(=O)CS)[C@@H](c3ccc(O)cc3)N2C1=O | 0.14 (inactive) |
| COCCOC(=O)N1C(=O)[C@@]2(c3cc(C#CC4(O)CCCCCC4)ccc31)[C@H](c1ccc(OCCO)cc1)N1[C@H](c3ccccc3)[C@H](c3ccccc3)OC(=O)[C@H]1[C@@H]2C(=O)N1CCN(c2ncccn2)CC1 | 0.838 (inactive) |
| CCCCCN1CC=CC23O[C@@H]4/C=C\CCC(C)OC(=O)C4[C@H]2C(=O)N(C(C)CO)[C@@H]3C1=O (stereo partly specified) | -0.672 (inactive) |
| COc1ccc(C#Cc2ccc3c(c2)[C@]2(C(=O)N3)[C@H](C(=O)NC[C@H](O)c3ccccc3)[C@H]3C(=O)O[C@H](c4ccccc4)[C@H](c4ccccc4)N3[C@@H]2c2ccc(O)cc2)cc1 | -0.301 (inactive) |
| COc1ccc(C#Cc2ccc3c(c2)[C@]2(C(=O)N3)[C@H](c3ccccc3OCCO)N3[C@H](c4ccccc4)[C@H](c4ccccc4)OC(=O)[C@H]3[C@@H]2C(=O)Nc2nc3ccccc3s2)cc1 | -1.38 (inactive) |
| CN1C(=O)C2C=CC(C(O)c3ccco3)N(Nc3ccccc3)C2C1=O (stereo unspecified) | 0.0834 (inactive) |

Target: Streptavidin (Streptomyces avidinii) (UniProt P22629)
Sequence (P22629 whole entry, looked up): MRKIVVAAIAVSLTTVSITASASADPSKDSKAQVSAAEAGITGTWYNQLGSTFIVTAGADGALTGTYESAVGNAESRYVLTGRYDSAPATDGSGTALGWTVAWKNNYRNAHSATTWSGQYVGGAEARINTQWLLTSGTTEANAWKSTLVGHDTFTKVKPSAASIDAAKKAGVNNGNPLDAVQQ
Test: compounds binding control protein streptavidin – biophysical, small-molecule microarray, 635/667 nm fluorescence, artefact control for SMM compound annotation, primary screen (AID 1147);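 note: signal reflects streptavidin binding to arrayed compounds as a control protein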
Conditions: higher = more signal

| Compound | composite z-score |
| --- | --- |
| COCCOC(=O)N1C(=O)[C@@]2(c3cc(C#CCC(C(=O)OC)C(=O)OC)ccc31)[C@H](c1ccccc1OCCO)N1[C@H](c3ccccc3)[C@H](c3ccccc3)OC(=O)[C@H]1[C@@H]2C(=O)N1CCN(c2ncccn2)CC1 | 0.635 |
| C=CCC(OC(C)=O)[C@@H]1[C@@H](N(Cc2ccc(-c3ccccc3)cc2)C(=O)c2cccc3ccccc23)c2cc(OCCCO)ccc2N1C(=O)c1ccc(-c2ccccc2)cc1 (stereo partly specified) | 0.232 |
| O=C(NCCO)C1=C[C@H](Oc2ccccc2I)[C@@H](O)[C@H](N(Cc2ccco2)C(=O)Cc2ccccc2)C1 | 0.317 |
| C#C[C@H](O[Si](C#Cc1ccc(Oc2ccccc2)cc1)(C(C)C)C(C)C)c1ccccc1 | 0.145 |
| CC1CC/C=C\[C@H]2OC34C=CCN(Cc5ccccc5)C(=O)[C@H]3N(CCCO)C(=O)[C@@H]4C2C(=O)O1 (stereo partly specified) | -0.942 |
| CCOC(=O)C[C@H]1[C@H](OC(=O)c2ccc(C(=O)c3ccccc3)cc2)[C@@H](NC(=O)c2ccccc2)c2cc(OCCCO)ccc2N1C(=O)Cc1ccc(OC)cc1 | 0.101 |
| CC(C)CNC(=O)[C@@]1(Cc2ccccc2I)c2ccccc2C(=O)N(C2CCCCC2)[C@H]1c1ccc(CO)cc1 | -0.346 |
| Cc1ccc(S[C@]2(C(=O)NCCCN(C)C)CC(=O)N(Cc3ccccc3C(F)(F)F)[C@@H]2c2ccc(CO)cc2)cc1 | -0.0283 |
| C=CC[C@]1(C(=O)NCCCOC)N=C(c2ccc(OCCCO)cc2)O[C@H]1c1ccccc1CN=[N+]=[N-] | 0.828 |
| Cc1ccc(S[C@]2(C(=O)NCCCN(C)C)CC(=O)N(Cc3cc(C(F)(F)F)cc(C(F)(F)F)c3)[C@@H]2c2ccc(CO)cc2)cc1 | -0.529 |
| CCCC[C@H]1OB(O)C[C@H]2C1=C(COC)Cn1c(=O)n(-c3ccccc3)c(=O)n12 | -0.333 |
| COc1ccc(/C=C/C=O)cc1 | 0.166 |
| NC(=O)NCC#Cc1ccc2c(c1)[C@]1(C(=O)N2)[C@H](c2ccccc2OCCO)N2[C@H](c3ccccc3)[C@H](c3ccccc3)OC(=O)[C@H]2[C@@H]1C(=O)Nc1nc2ccccc2s1 | 0.441 |
| C=CCC(OC(C)=O)[C@@H]1[C@@H](N(Cc2ccc(-c3ccccc3)cc2)C(=O)c2ccc(-c3ccccc3)cc2)c2cc(OCCCO)ccc2N1C(=O)Cc1ccc2ccccc2c1 (stereo partly specified) | 0.497 |
| Cc1ccc(N2C(=O)c3ccccc3[C@@H](C(=O)NC3CC3)[C@@H]2c2ccc(CO)cc2)nc1 | -1.76 |
| COCCCNC(=O)[C@@]1(C)c2ccccc2C(=O)N(C(C)C)[C@H]1c1ccc(CO)cc1 | 0.889 |
